The nature of assay [1]: Quantitative High-Throughput drug screen in 47 multiple myeloma cell lines against the NCATS MIPE library collection: XG6_PLB cell viability assay (AID 1919865). Further: nearly all actives have a fitted effect of over 40% in size. Further: potency means the concentration at half of the fitted maximal effect. The method in brief:
(§1)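 500 cells/well per myeloma line exposed to pinned MIPE 4.0 compounds for 48 h at 37 °C, 5% CO2. Viability read as ATP by CellTiter-Glo luminescence, normalised to DMSO-only (100%) and media-only (0%) wells.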

The nature of assay [2]: Quantitative High-Throughput drug screen in 47 multiple myeloma cell lines against the NCATS MIPE library collection: XG1_PLB cell viability assay (AID 1919866). Further: nearly all actives have a fitted effect of over 35% in size. Further: potency means the concentration at half of the fitted maximal effect. In outline:
as §1

The nature of assay [3]: Quantitative High-Throughput drug screen in 47 multiple myeloma cell lines against the NCATS MIPE library collection: UTMC2_PLB cell viability assay (AID 1919868). Further: nearly all actives have a fitted effect of over 55% in size. Further: potency means the concentration at half of the fitted maximal effect. The conditions noted are these: CellTiter-Glo ATP luminescence, 48 h; viability (% of DMSO control): at 45.8 µM (top of the series). The method in brief:
as §1

Assay [4] in a line: Quantitative High-Throughput drug screen in 47 multiple myeloma cell lines against the NCATS MIPE library collection: PE2_PLB cell viability assay (AID 1919869). Further: nearly all actives have a fitted effect of over 35% in size. Further: potency means the concentration at half of the fitted maximal effect. The method in brief:
as §1

Assay [5] is described as follows: Quantitative High-Throughput drug screen in 47 multiple myeloma cell lines against the NCATS MIPE library collection: PCM6_Riken cell viability assay (AID 1919870). Further: nearly all actives have a fitted effect of over 30% in size. Further: potency means the concentration at half of the fitted maximal effect. In outline: as §1
The nature of assay [6]: Quantitative High-Throughput drug screen in 47 multiple myeloma cell lines against the NCATS MIPE library collection: KMS11_JCRBsus cell viability assay (AID 1919873). Further: nearly all actives have a fitted effect of over 50% in size. Further: potency means the concentration at half of the fitted maximal effect. In outline: as §1
Assay [7] in a line: Quantitative High-Throughput drug screen in 47 multiple myeloma cell lines against the NCATS MIPE library collection: VP6_DJ cell viability assay (AID 1919867). Further: potency means the concentration at half of the fitted maximal effect; nearly all actives have a fitted effect of over 40% in size. The method in brief: as §1
A short description of assay [8]: Quantitative High-Throughput drug screen in 47 multiple myeloma cell lines against the NCATS MIPE library collection: KMS28BM_JCRB cell viability assay (AID 1919874). Further: nearly all actives have a fitted effect of over 35% in size. Further: potency means the concentration at half of the fitted maximal effect. The method in brief:
as §1

Assay [9] in a line: Quantitative High-Throughput drug screen in 47 multiple myeloma cell lines against the NCATS MIPE library collection: RPMI8226_ATCC cell viability assay (AID 1919871). Further: nearly all actives have a fitted effect of over 30% in size. Further: potency means the concentration at half of the fitted maximal effect. The method in brief: as §1
A short description of assay [10]: Quantitative High-Throughput drug screen in 47 multiple myeloma cell lines against the NCATS MIPE library collection: OPM2_DSMZ cell viability assay (AID 1919872). Further: nearly all actives have a fitted effect of over 30% in size. The method in brief:
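Relative luminescence from CellTiter-Glo served as the viability signal, referenced to DMSO-treated (100%) and cell-free medium (0%) controls. Treatment lasted 48 hours at 37C with 500 cells per well.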

The target of assay [11] is Cytochrome P450 3A4 (Homo sapiens) (UniProt P08684). The assay is described as follows: qHTS for inhibitors of CYP3A4 against the NCATS DSHEA and TCM libraries (AID 1919971).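 Further: on the % scale 0 is the no-effect control and ±100 the full control effect; inhibition lowers luminescence from luciferin made by CYP3A4.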 In outline:
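Luminescent P450-Glo format: compounds preincubated 15 min with enzyme and luciferin substrate, reaction run 30-45 min after NADPH regeneration solution. Intraplate controls: ketoconazole for CYP3A4 and CYP2C19, sulfaphenazole for CYP2C9.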
(In qHTS, concentration-response curves come from the screen itself.)

The target in assay [12] is Cytochrome P450 2D6 (Homo sapiens) (UniProt P10635). In words: qHTS for inhibitors of CYP2D6 against the NCATS DSHEA and TCM libraries (AID 1919972). Further: on the % scale 0 is the no-effect control and ±100 the full control effect. In outline: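 Luminescent P450-Glo read-out of CYP2D6 turnover of a luciferin substrate after NADPH-driven reaction of 30-45 min at room temperature. Compounds were first preincubated 15 min with enzyme at titrated concentrations; quinidine was the intraplate control.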

Assay [13] can be described thus: KB-3-1 P-gp reporter qHTS against the NCATS DSHEA and TCM libraries (AID 1919975). Further: 0% is about no effect. The method in brief: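 Cell viability by CellTiter-Glo luminescence following ~72 h compound exposure (concentration-response). Uses parental, non-P-gp-overexpressing KB-3-1 line, 500 cells/well in DMEM/10% FBS, attached ~4 h before dosing.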
Assay [14] in a line: qHTS Counterscreen for compound interference against the NCATS DSHEA and TCM libraries (AID 1919978).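 Further: compounds preincubated with 1 µM D-luciferin or buffer before detection reagent; % of control where 0% means no effect.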 The conditions noted are these: firefly luciferase detection reagent interference, luminescence. The method in brief: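 With 1 uM D-luciferin or phosphate buffer only, compounds at final 19.5 nM–39.8 uM were incubated for 15 min at room temperature. Luciferase detection reagent was then added, and luminescence was measured after a further 30 min at room temperature.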

Assay [15] can be described thus: Dual reporter qHTS for agonist of Pregnane X Receptor (hPXR) against the NCATS DSHEA and TCM libraries: Fluorescence readout (AID 1920058). Further: 0% is about no effect. The method in brief: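 hPXR-Luc HepG2 cells, 2000/well in charcoal-stripped serum, attached 5 h, dosed for ~24 h at 37 °C. Fluorescence read is CellTiter-Fluor viability (Ex/Em 405/540 nm); rifampicin positive, tetraoctyl ammonium bromide (92 µM) cytotoxicity controls.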

Assay [16] has as its target Nuclear receptor subfamily 1 group I member 2 (Homo sapiens) (UniProt O75469). In words: Dual reporter qHTS for agonist of Pregnane X Receptor (hPXR) against the NCATS DSHEA and TCM libraries: Luminescence readout (AID 1920059). Further: 0% is about no effect. The method in brief:
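hPXR-Luc HepG2 cells, 2000/well in 5% charcoal-stripped FBS medium, attached 5 h, then exposed 24 h at 37C to compounds. Viability by CellTiter-Fluor, then luciferase luminescence with ONE-Glo.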

Assay [17] has the same target. In words: Dual reporter qHTS for antagonist of Pregnane X Receptor (hPXR) against the NCATS DSHEA and TCM libraries: Luminescence Readout (AID 1920060).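 Further: HepG2 cells carrying hPXR luciferase reporter stimulated with rifampicin at 2 µM; 0% is about no effect.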 In outline:
(§2)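 Antagonist mode: rifampicin 2 uM final co-added with compounds to hPXR-LucHepG2 cells for 24 h at 37C. Viability by CellTiter-Fluor, Ex/Em 405/540 nm, 1 h; reporter by ONE-Glo luminescence.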

Assay [18] can be described thus: Dual reporter qHTS for antagonist of Pregnane X Receptor (hPXR) against the NCATS DSHEA and TCM libraries: Fluorescence Readout (AID 1920061). Further: 0% is about no effect. In outline:
as §2

Unmarked numbers belong to inactive results. Records with an inconclusive call do not appear. The source made the active and inactive calls. The call rests on the fitted dose curve; in most records, active means well fitted curve in the direction sought with a large enough effect; inconclusive means small, poorly fitted or top-dose-only effect, or another doubt; inactive means no such curve, though single readings can be large; an effect the other way counts as inactive or inconclusive.

Sequence of Nuclear receptor subfamily 1 group I member 2 (Homo sapiens) (O75469 whole entry, looked up): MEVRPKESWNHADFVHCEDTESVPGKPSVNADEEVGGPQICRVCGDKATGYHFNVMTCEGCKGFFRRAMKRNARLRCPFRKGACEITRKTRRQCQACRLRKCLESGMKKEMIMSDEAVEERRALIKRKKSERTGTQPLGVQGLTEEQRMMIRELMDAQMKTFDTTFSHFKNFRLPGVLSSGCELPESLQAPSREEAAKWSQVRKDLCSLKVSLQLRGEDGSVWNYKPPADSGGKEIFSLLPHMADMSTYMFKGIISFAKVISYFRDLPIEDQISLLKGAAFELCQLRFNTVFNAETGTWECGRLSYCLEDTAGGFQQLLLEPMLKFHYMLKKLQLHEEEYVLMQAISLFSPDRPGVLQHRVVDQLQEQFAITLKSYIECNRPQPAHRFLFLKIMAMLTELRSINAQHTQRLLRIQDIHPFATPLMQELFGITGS
Sequence of Cytochrome P450 3A4 (Homo sapiens) (P08684 whole entry, looked up): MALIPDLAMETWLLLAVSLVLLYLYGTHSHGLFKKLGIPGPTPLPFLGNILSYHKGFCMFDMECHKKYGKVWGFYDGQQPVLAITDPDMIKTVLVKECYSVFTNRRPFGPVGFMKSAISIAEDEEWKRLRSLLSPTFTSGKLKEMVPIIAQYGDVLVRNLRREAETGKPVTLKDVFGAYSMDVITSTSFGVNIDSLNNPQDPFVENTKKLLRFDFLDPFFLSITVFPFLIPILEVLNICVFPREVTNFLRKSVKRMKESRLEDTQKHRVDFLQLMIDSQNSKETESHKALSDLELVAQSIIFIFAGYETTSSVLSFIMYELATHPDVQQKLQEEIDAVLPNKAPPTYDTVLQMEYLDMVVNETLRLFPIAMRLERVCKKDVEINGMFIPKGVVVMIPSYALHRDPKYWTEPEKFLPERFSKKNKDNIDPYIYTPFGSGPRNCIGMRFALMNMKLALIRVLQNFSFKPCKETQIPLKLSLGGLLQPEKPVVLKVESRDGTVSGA
Sequence of Cytochrome P450 2D6 (Homo sapiens) (P10635 whole entry, looked up): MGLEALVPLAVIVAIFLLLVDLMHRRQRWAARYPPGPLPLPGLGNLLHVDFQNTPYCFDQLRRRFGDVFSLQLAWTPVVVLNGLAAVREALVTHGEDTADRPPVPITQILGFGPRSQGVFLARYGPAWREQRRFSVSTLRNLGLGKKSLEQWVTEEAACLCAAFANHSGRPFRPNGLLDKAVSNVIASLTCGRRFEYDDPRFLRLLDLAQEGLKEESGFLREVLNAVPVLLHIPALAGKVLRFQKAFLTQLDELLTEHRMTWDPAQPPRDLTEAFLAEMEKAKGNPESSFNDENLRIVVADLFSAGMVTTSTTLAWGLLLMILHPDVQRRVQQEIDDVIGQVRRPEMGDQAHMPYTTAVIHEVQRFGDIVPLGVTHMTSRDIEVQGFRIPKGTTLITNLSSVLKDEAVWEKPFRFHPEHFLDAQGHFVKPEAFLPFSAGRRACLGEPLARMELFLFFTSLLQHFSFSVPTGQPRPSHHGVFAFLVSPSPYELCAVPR

Consider `CCNc1cc(NC2CCC(O)CC2)nc(Nc2ccc3c(ccn3Cc3ccccc3)c2)n1` (centres undefined), for which the Potency in assay [1] is 20.9 µM (active); in assay [2], 23.5 µM (active); in [3], 37.2 µM (active); in assay [4], 23.5 µM (active); in assay [5], 20.9 µM (active); in assay [6], 20.9 µM (active).

On to `O=c1c(O)c(-c2ccc(O)cc2)oc2cc(O)cc(O)c12`, for which the Potency was 14.8 µM (active) in [1]; 16.6 µM (active) in assay [2]; 16.6 µM (active) in [7]; 18.7 µM (active) in assay [5]; 4.69 µM (active) in assay [8].

In the case of `CC(=Cc1ccccc1)C=C1SC(=S)N(CC(=O)O)C1=O`, the Potency result in assay [1], in assay [2], in [4], in assay [5], in assay [9] and in assay [10] was “inactive” throughout. In addition, the Potency result in assay [6] and in [8] was “inactive” throughout.

On to `CC(C)(C)COc1ccc(-n2cc(C(=O)O)cn2)cc1C#N`, for which the Potency result in [1], in [2], in [3], in assay [5], in assay [9] and in [10] was “inactive” each time. The Potency result in [6] is “inactive”.

Consider `CC1(C)O[C@H]2C[C@@H]3[C@H]4CCC5=CC(=O)C=C[C@]5(C)[C@@]4(F)[C@@H](O)C[C@]3(C)[C@]2(C(=O)CO)O1`, for which the Potency result in assay [1], in assay [2], in assay [3], in assay [4], in [10] and in assay [8] was “inactive” in each case. In addition, the values for the Potency in assay [5], in [9] and in assay [6] were 0.059 µM (active), 0.003 µM (active) and 0.0083 µM (active), respectively.

Take `O=c1c(-c2ccc(O)cc2)coc2cc(O)ccc12`: the Potency entry in [1], in assay [2], in assay [3], in assay [4], in assay [5] and in [10] was “inactive” in each case. The Potency result in assay [6] and in assay [8] was “inactive” throughout.

Regarding `CC(C)(Cc1ccc2ccccc2c1)NC[C@@H](O)COc1cccc(Cl)c1C#N`, the Potency result in assay [1], in assay [2], in assay [3], in assay [4], in [5] and in assay [10] was “inactive” in each case. Moreover, the Potency entry in assay [6] and in assay [8] was “inactive” each time.

As for `O=c1cc(N2CCOCC2)oc2c(-c3cccc4c3sc3ccccc34)cccc12`, the Potency in [1] is 5.9 µM (active); in assay [2], 6.62 µM (active); in [4], 9.35 µM (active); in assay [5] it was 8.33 µM (active); in [8], 3.72 µM (active).

With `O=c1c(-c2ccc(O)cc2)coc2cc(O[C@@H]3O[C@H](CO)[C@H](O)[C@H](O)[C@H]3O)ccc12`, the Potency entry in assay [1], in assay [2], in assay [4], in [5], in [9] and in assay [10] was “inactive” each time. The Potency result in [6], in assay [8] and in assay [16] was “inactive” each time. Also, the molecule was classed as inactive in assay [11], in [12], in [13], in assay [15], in assay [17] and in assay [18]. Moreover, in assay [14], the max response was 1.56%.

As for `CC(=O)N(C)C1(c2ccccc2)CCN(CCC[C@]2(c3ccc(Cl)c(Cl)c3)CCCN(C(=O)c3ccccc3)C2)CC1`, the Potency was 8.33 µM (active) in assay [1]; 14.8 µM (active) in [2]; 20.9 µM (active) in assay [4]; 13.2 µM (active) in assay [5]; 23.5 µM (active) in assay [9]; 9.35 µM (active) in assay [6]. In assay [8], the Potency was 20.9 µM (active).

The record behind these values is PubChem BioAssay (NCATS).
